Where “and” joins values, the source holds several entries; their conditions need not be identical. Equal entries are not always repeated. Results filed as inconclusive are left out. Entries that show only a call come without a potency. Calls of active or inactive are those of the source. Unless noted, calls follow the shape of the dose curve; as a rule, active = well fitted cell-killing curve with a large enough effect in the repeat runs (not every such curve was filed as active); inconclusive = weak or mixed curves, or effect the other way; inactive = no such curve, though single readings can be large or run the other way.
Potency is read from the fitted curve at half-maximal effect.

The nature of one assay: qHTS assay to identify small molecule antagonists of the estrogen related receptor signaling pathway with the pleiotropic PPARgamma coactivator (PGC) from Tox21 10K library - cell viability counter screen (AID 1224840). Also: nearly all actives have a fitted effect of over 40% in size. To be noted: PGC/ERR reporter cells viability, CellTiter-Fluor, 17.5 h; series mostly up to 92.4 µM. In outline:
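Counter-screen for cytotoxicity: after 17.5 h compound exposure at 37 C, CellTiter-Fluor reagent added to PGC/ERR cells for 30 min and fluorescence read. Cells were seeded at 2,000 per well 6 h before dosing.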
For orientation: In qHTS, concentration-response curves come from the screen itself.
For `CCCCCCCCCCCCCCCC[N+](C)(C)CCN(Cc1ccc(OC)cc1)c1ncccn1`, the Potency result is “inactive”.
For the compound `O=C(Nc1cccc(C(F)(F)F)c1)c1cc(Br)cc(Br)c1O`, the Potency is 6.86 µM (active).
Consider `OCCN1CCN(CC/C=C2/c3ccccc3Sc3ccc(C(F)(F)F)cc32)CC1`, for which the Potency is 29.8 µM (active).
`O=C(O)c1cc(O)c2c(c1)C(=O)c1cccc(O)c1C2=O`: the Potency entry is “inactive”.
On the same count and under the same terms, then `N=C1N=C(N)c2cc3ccccc3cc21`, with 27.3 µM (active).
As for `CCCCCCCCS(=O)C(C)Cc1ccc2c(c1)OCO2` (stereo unspecified), the Potency result is “inactive”.
On to `CCCCCCCC[N+](CCCCCCCC)(CCCCCCCC)CCCCCCCC`, for which the Potency was 21.6 µM (active).
As to `O=C(Nc1cccc(Cl)c1)OCC#CCCl`, the Potency is 48.6 µM (active).
Consider `CCC(CN)=C(c1ccccc1)c1ccccc1`, for which the Potency result is “inactive”.
For `CCCCCCCCCCCCCCCC(=O)OC[C@H](O)[C@H]1OC(=O)C(O)=C1O`, the Potency entry is “inactive”.
As for `O=[N+]([O-])c1cc([N+](=O)[O-])c2ccc(S(=O)(=O)O)cc2c1O`, the Potency is 24.2 µM (active).
Consider `CN(C)c1ccc(SC#N)cc1`, for which the Potency entry is “inactive”.
Same read-out and setting: next, `CCOc1nc2cccc(C(=O)OC(C)OC(=O)OC3CCCCC3)c2n1Cc1ccc(-c2ccccc2-c2nn[nH]n2)cc1` (stereo unspecified): 43.2 µM (active); `CCCCN(CCCC)c1ccc(C(=O)c2ccccc2C(=O)O)c(O)c1`: “inactive”; `CCCC/C=C/CCCCO`: “inactive”.
Same read-out and setting: then `Nc1ccc2cc(S(=O)(=O)O)cc(O)c2c1N=Nc1ccccc1C(F)(F)F`, with “inactive”.
On the same count and under the same terms, then `NC(=NCCCCCCN=C(N)/N=C(\N)Nc1ccc(Cl)cc1)/N=C(\N)Nc1ccc(Cl)cc1`, with 54 µM (active) [middle of 4 runs].
For `Cc1nc(-c2ccc3c(c2)CCN(CCC2CCC(NC(=O)/C=C/c4ccc(F)cc4)CC2)CC3)no1` (stereo unspecified), the Potency result was “inactive”.
Still for that read-out and setting: then `CC[C@H](c1ccc(O)cc1)[C@@H](CC)c1ccc(O)cc1`, with “inactive”.
Regarding `CNC(=O)c1ccccc1`, the Potency result was “inactive”.

A further assay is described as follows: qHTS assay to identify small molecule antagonists of the estrogen related receptor signaling pathway with the pleiotropic PPARgamma coactivator (PGC) from Tox21 10K library (AID 1224841; call rule not given here; also: actives are mostly falling curves and most rising ones were filed inactive; nearly all actives have a fitted effect of over 50% in size). The following applies: PGC/ERR reporter cell line, ONE-Glo luciferase, 18 h; series mostly up to 92.4 µM. In outline:
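Luminescence (One-Glo, 30 min at room temperature) after 18 h compound treatment at 37 C of PGC/ERR reporter cells plated at 2,000 cells/well and settled 6 h beforehand.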
As for `OCCN1CCN(CC/C=C2/c3ccccc3Sc3ccc(C(F)(F)F)cc32)CC1`, the Potency is 29.8 µM (active).
Turning to `Oc1ccc(Cl)cc1Sc1cc(Cl)ccc1O`, the Potency is 13.7 µM (active) and 10.6 µM (active).
On to `N=C1N=C(N)c2cc3ccccc3cc21`, for which the Potency entry is “inactive”.
Take `CNCc1cc(F)ccc1Oc1ccc(Cl)c(Cl)c1`: the Potency entry was “inactive”.
As for `O=C(Nc1cccc(Cl)c1)OCC#CCCl`, the Potency is 21.7 µM (active).
Take `CCCCCCCCCCCCCCCC(=O)OC[C@H](O)[C@H]1OC(=O)C(O)=C1O`: the Potency result was “inactive”.
As for `C[C@@H]1C[C@H]2[C@@H]3CCC4=CC(=O)C=C[C@]4(C)[C@@]3(Cl)[C@@H](O)C[C@]2(C)[C@@]1(OC(=O)c1ccco1)C(=O)CCl`, the Potency was 23.7 µM (active).
Take `CCOc1nc2cccc(C(=O)OC(C)OC(=O)OC3CCCCC3)c2n1Cc1ccc(-c2ccccc2-c2nn[nH]n2)cc1` (stereo unspecified): the Potency was 54.4 µM (active).
`CCCCN(CCCC)c1ccc(C(=O)c2ccccc2C(=O)O)c(O)c1`: the Potency result is “inactive”.
For `CN1CCC(Nc2ncc3ncnc(Nc4ccc(F)c(Cl)c4)c3n2)CC1`, the Potency result was “inactive”.
With `O=c1c(-c2ccccc2)c1-c1ccccc1`, the Potency is 9.44 µM (active).

Values taken from PubChem BioAssay (Tox21).
